The source of these data is PubChem BioAssay (NCATS).

“And” between values parts separate entries of the source, which are not always exact repeats. Equal values may be shown once. Inconclusive results are not listed. Where a call stands in place of a potency, no number is given. The source made the active and inactive calls. Unless noted, calls come from the whole dose curve; as a rule, active = well fitted curve in the direction sought with a large enough effect; inconclusive = small, poorly fitted or top-dose-only effect, or another doubt; inactive = no such curve, though single readings can be large; an effect the other way counts as inactive or inconclusive. Non-standard residues stand in square brackets, D forms with d. Residues, ends and D or L forms follow the SMILES beside them. *: point of attachment. Nva = CCC[C@H](N)C(=O)O; Cbz = O=C(OCc1ccccc1)*

Assay [1] concerns the target Calcium and integrin-binding protein 1 (Homo sapiens) (UniProt Q99828). Briefly: Primary qHTS for Identification of Calcium Integrin Binding Protein 1 (CIB1) Competitor (AID 1508620).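 For activity change, negative = inhibition: GST tagged CIB1 binding a fluorescein labelled alphaIIb integrin peptide tracer; top concentration of the series differs between compounds.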 Note: potency is the fitted concentration of half-maximal effect. In short, it runs like this: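 CIB1-GST (1 uM final) and compound incubated 15 min at room temperature before adding FITC-alphaIIb peptide tracer (100 nM final). Competition for binding read by fluorescence polarization (ex 480, em 540) after another 15 min at room temperature.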
For orientation: qHTS replaces the single test concentration by a dilution series.

The nature of assay [2]: Primary qHTS for small molecule stabilizers of the endoplasmic reticulum resident proteome: Secreted ER Calcium Modulated Protein (SERCaMP) assay (AID 1508630). In short, it runs like this:
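GLuc-SERCaMP-expressing SH-SY5Y cells, pretreated 16 h with compound, are challenged with thapsigargin to empty ER calcium stores; after 4 h, coelenterazine is added directly to the medium and luminescence is imaged.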

Assay [3] addresses N-terminal Xaa-Pro-Lys N-methyltransferase 1 (Homo sapiens) (UniProt Q9BV86). Briefly: Confirmatory qHTS for Inhibitors of N-terminal methyltransferase 1 (NTMT1): MTaseGlo Assay (AID 1645874). Note: potency is the fitted concentration of half-maximal effect; nearly all actives have a fitted effect of over 65% in size. As to conditions: NTMT1 enzyme, MTase-Glo SAH luminescence. In short, it runs like this: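 qHTS format: NTMT1 125 nM, SAM 100 uM, peptide SPKRIA 1 uM final; 15 min compound preincubation, 30 min reaction at room temperature. MTase-Glo luminescence.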

Assay [4] has as its target Catechol O-methyltransferase (Homo sapiens) (UniProt P21964). As to the kind of experiment: Confirmatory Screen for Target Class Profiling of Small Molecule Inhibitors of Methyltransferases (AID 1745852; calls by dose curve; note: potency is the fitted concentration of half-maximal effect). The note with it: MTase-Glo luminescence, SAH detection, recombinant enzyme; measured here: COMT max response; stronger effect = lower value.
Assay [5] concerns the target Guanidinoacetate N-methyltransferase (Homo sapiens) (UniProt Q14353). The description is as above. As to conditions: activity change, negative = inhibition: at 57.3 µM (top of the series).
Assay [6] has as its target Nicotinamide N-methyltransferase (Homo sapiens) (UniProt P40261). The assay is described as above. The note with it: MTase-Glo luminescence, SAH detection, recombinant enzyme; measured here: NNMT max response; stronger effect = lower value.
Assay [7] can be described thus: Primary qHTS for inhibitors of nuclear receptor binding SET domain protein 2 (NSD2) in an isogenic RCH-ACV NSD2 p.E1099K mutant (9B) (AID 1645876). Note: potency is the fitted concentration of half-maximal effect; nearly all actives have a fitted effect of over 70% in size.
The nature of assay [8]: Primary qHTS for inhibitors of nuclear receptor binding SET domain protein 2 (NSD2) in an RCH-ACV wild type WT cells (2C) (AID 1645877). Note: potency is the fitted concentration of half-maximal effect; nearly all actives have a fitted effect of over 70% in size.

Chain of Calcium and integrin-binding protein 1 (Homo sapiens) (Q99828 whole entry, looked up): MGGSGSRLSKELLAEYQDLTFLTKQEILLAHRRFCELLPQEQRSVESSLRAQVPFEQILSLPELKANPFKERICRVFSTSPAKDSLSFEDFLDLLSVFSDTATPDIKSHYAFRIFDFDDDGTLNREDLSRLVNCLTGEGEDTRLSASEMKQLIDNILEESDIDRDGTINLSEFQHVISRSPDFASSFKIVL
Chain of Catechol O-methyltransferase (Homo sapiens) (P21964 whole entry, looked up): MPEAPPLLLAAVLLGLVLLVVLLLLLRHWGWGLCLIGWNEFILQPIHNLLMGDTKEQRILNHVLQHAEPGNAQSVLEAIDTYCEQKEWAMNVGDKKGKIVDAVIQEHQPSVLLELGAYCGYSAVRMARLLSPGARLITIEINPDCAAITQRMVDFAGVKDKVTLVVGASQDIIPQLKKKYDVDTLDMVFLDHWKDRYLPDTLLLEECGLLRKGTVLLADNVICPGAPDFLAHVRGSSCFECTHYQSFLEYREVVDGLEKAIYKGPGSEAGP
Chain of Nicotinamide N-methyltransferase (Homo sapiens) (P40261 whole entry, looked up, the tested form may be a part): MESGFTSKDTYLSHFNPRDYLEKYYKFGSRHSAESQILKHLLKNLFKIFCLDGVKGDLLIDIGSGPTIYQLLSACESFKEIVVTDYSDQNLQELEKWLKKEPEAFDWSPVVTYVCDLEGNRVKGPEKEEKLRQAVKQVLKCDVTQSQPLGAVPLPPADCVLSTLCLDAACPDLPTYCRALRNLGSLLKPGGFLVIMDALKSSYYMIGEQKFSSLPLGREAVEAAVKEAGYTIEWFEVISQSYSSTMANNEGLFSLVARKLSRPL
Chain of N-terminal Xaa-Pro-Lys N-methyltransferase 1 (Homo sapiens) (Q9BV86 whole entry, looked up): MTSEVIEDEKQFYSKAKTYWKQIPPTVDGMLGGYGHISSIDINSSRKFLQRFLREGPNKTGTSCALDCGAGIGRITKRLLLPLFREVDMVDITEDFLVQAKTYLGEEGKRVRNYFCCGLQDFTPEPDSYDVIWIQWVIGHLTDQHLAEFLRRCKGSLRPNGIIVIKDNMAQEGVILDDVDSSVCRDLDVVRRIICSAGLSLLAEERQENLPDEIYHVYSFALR

`COc1cc([C@@H]2c3cc4c(cc3[C@@H](O[C@@H]3O[C@@H]5CO[C@@H](c6cccs6)O[C@@H]5[C@H](O)[C@@H]3O)[C@H]3COC(=O)[C@H]23)OCO4)cc(OC)c1O`: in assay [1], the Potency result was “inactive”. For the same compound, in assay [2], the outcome is “inactive”.
For the compound `N#Cc1ccc(COC[C@H]2O[C@@H](n3c(NCc4ccc(Cl)c(Cl)c4)nc4c(N)ncnc43)[C@@H](O)[C@@H]2O)cc1`, in assay [1], the Potency result is “inactive”. Moreover, the outcome in assay [2] is “inactive”.
Take `C[C@@H](Oc1ccc2[nH]nc(C=Cc3cnn(CCO)c3)c2c1)c1c(Cl)cncc1Cl`: in assay [1], the Potency entry is “inactive”. In addition, the outcome in assay [2] is “inactive”.
Consider `COC(=O)C=CC(=O)OC`, for which the Potency result in assay [1] is “inactive”. Moreover, the outcome in assay [2] was “inactive”.
With `CC(=O)N[C@H]1[C@@H]([C@H](O)[C@H](O)CO)OC(C(=O)O)=C[C@@H]1N=C(N)N`, the Potency entry in assay [1] is “inactive”. Further, the outcome in assay [2] is “inactive”.
As to `O=C(C=Cc1ccc(CN(CCO)CCc2c[nH]c3ccccc23)cc1)NO`, the Potency result in assay [1] was “inactive”. For the same compound, the outcome in assay [2] was “inactive”.
As for `O=C1c2c(O)cccc2[C@@H]([C@@H]2O[C@H](CO)[C@@H](O)[C@H](O)[C@H]2O)c2cc(CO)cc(O)c21`, the Potency result in assay [1] is “inactive”. Further, the outcome in assay [2] was “inactive”.
On to `CC(C=CC(=O)NO)=C[C@@H](C)C(=O)c1ccc(N(C)C)cc1`, for which, in assay [1], the Potency result was “inactive”. The outcome in assay [2] was “inactive”.
Consider `C[C@@]12C[C@@]3(O)O[C@@H](O1)[C@]1(COC(=O)c4ccccc4)[C@@H]3C[C@@]12O[C@@H]1O[C@H](CO)[C@@H](O)[C@H](O)[C@@H]1O`, for which the Potency result in assay [1] was “inactive”. Besides, the outcome in assay [2] is “inactive”.
Regarding `CC(=O)[C@]1(O)Cc2c(O)c3c(c(O)c2[C@@H](O[C@H]2C[C@H](N)[C@@H](O)[C@H](C)O2)C1)C(=O)c1ccccc1C3=O`, in assay [1], the Potency is 24.1 µM (active). Also, the outcome in assay [2] is “inactive”.
Taken in the same sequence, the figures for `Cc1cc(-c2nnc3n2CCCCC3)c(C)n1-c1ccccc1` were “inactive” and “inactive”.
Taken in the same sequence, the figures for `CC[C@]12C=CCN3CC[C@@]4(c5cc([C@@]6(C(=O)OC)C[C@H]7C[C@@H](C(C)(F)F)CN(Cc8c6[nH]c6ccccc86)C7)c(OC)cc5N(C)[C@H]4[C@@](O)(C(=O)OC)[C@H]1OC(C)=O)[C@@H]32` were “inactive” and “inactive”.
For `CCN(CC)CCNC(=O)c1c(C)[nH]c(C=C2C(=O)Nc3ccc(F)cc32)c1C`, in assay [1], the Potency result is “inactive”. For the same compound, in assay [2], the outcome is “inactive”.
Take `CCCCCN=C(N)NN=Cc1c[nH]c2ccc(OC)cc12`: the Potency entry in assay [1] is “inactive”. Also, in assay [2], the outcome is “inactive”.
In the case of `CC(C)N1[N]C(=C2C=c3cc(O)ccc3=N2)c2c(N)ncnc21`, in assay [1], the Potency entry is “inactive”. Further, in assay [2], the outcome was “inactive”.
For `C#C[C@]1(O)CC[C@@H]2[C@@H]3CCC4=CC(=O)CC[C@@H]4[C@H]3CC[C@@]21CC`, in assay [1], the Potency result was “inactive”. In addition, in assay [2], the outcome is “inactive”.
In the case of `CC(C)(C)[N+]([O-])=Cc1ccc(S(=O)(=O)O)cc1S(=O)(=O)O`, the Potency entry in assay [1] is “inactive”. Besides, in assay [2], the outcome was “inactive”.
On to `O=C(Nc1cc2cc[nH]c2cn1)c1ccccc1`, for which the Potency in assay [3] is 6.31 µM (active); in assay [5], 19.2 µM (active). In addition, the activity in assay [4] was -83.5%; in assay [6], -77.9%.
`CN1CCc2c(c3ccccc3n2Cc2ccc(C(=O)NO)cc2)C1`: the activity is 0% in assay [4] and -7.28% in assay [6]. Further, the activity change, negative = inhibition in assay [5] is -3.04%.
Take `NC(=NCCCCCCN=C(N)N=C(N)Nc1ccc(Cl)cc1)N=C(N)Nc1ccc(Cl)cc1`: the Potency result in assay [1] was “inactive”. Besides, in assay [2], the outcome was “inactive”. Besides, the figures for the Potency in assay [7] and in assay [8] were 4.17 µM (active) and 5.25 µM (active), respectively.
For the compound `CCc1ccc(C(=O)Nc2cc(CN3CCN(C)CC3)cc(C(F)(F)F)c2)cc1C#Cc1cnc2ccnn2c1`, the Potency entry in assay [1] was “inactive”. In addition, the Potency in assay [7] was 5.78 µM (active) and 5.25 µM (active); in assay [8], 5.15 µM (active) and 4.17 µM (active).
Take `COc1cc(CCc2cc(NC(=O)c3ccc(N4C[C@@H](C)N[C@@H](C)C4)cc3)n[nH]2)cc(OC)c1`: in assay [1], the Potency entry was “inactive”. Moreover, the outcome in assay [2] is “inactive”. The results for the Potency in assay [7] and in assay [8] were 9.34 µM (active) and 5.9 µM (active), respectively.
For the compound `Cn1c(Nc2ccc(C(F)(F)F)cc2)nc2cc(Oc3ccnc(-c4ncc(C(F)(F)F)[nH]4)c3)ccc21`, the Potency result in assay [1] was “inactive”. Moreover, in assay [2], the outcome was “inactive”. The Potency in assay [7] is 7.31 µM (active) and 5.25 µM (active); in assay [8], 8.2 µM (active) and 4.17 µM (active).
As for `COc1cccc2c1C(=O)c1c(O)c3c(c(O)c1C2=O)C[C@@](O)(C(C)=O)C[C@H]3O[C@H]1C[C@H](N)[C@H](O)[C@H](C)O1`, the outcome in assay [2] is “inactive”.
Regarding `O=C(NC1CC1)c1cccc(-c2ccc3c(NC(=O)C4CC4)n[nH]c3c2)c1`, the Potency entry in assay [1] was “inactive”. Besides, the outcome in assay [2] is “inactive”. For the same compound, the Potency in assay [7] is 8.33 µM (active); in assay [8], 5.25 µM (active).
On to `COc1cc(C)c(Sc2cnc(NC(=O)c3ccc(CNC(C)C(C)(C)C)cc3)s2)cc1C(=O)N1CCN(C(C)=O)CC1` (stereo not drawn), for which the Potency entry in assay [1] is “inactive”. Further, the outcome in assay [2] was “inactive”. Further, the Potency in assay [7] is 7.42 µM (active); in assay [8], 4.68 µM (active).
Take `CCC[C@@H](C=O)NC(=O)[C@H](CC(C)C)NC(=O)[C@H](CC(C)C)NC(=O)OCc1ccccc1` (Cbz-Leu-Leu-[Nva]-aldehyde): the Potency result in assay [1] is “inactive”. In addition, in assay [2], the outcome is “inactive”. Besides, the Potency is 2.09 µM (active) in assay [7] and 1.05 µM (active) in assay [8].
Consider `Nc1ccc(C(=O)Nc2cccc(-c3nc(N4CCOCC4)c4oc5ncccc5c4n3)c2)cn1`, for which, in assay [1], the Potency result is “inactive”. In addition, the outcome in assay [2] was “inactive”. Further, the Potency in assay [7] was 1.15 µM (active) and 1.48 µM (active); in assay [8] it was 1.29 µM (active) and 1.05 µM (active).
